# Active and inactive are the calls of the source. The calls were made as follows: active = hit-call score of the fitted dose curve at least 0.9, where 1 is the maximum; inactive = score below 0.9.
# What was measured:
# Details in all cases: mRNA level, 48 h; actives raise or lower the signal
# [1] = read-out: Tumor necrosis factor receptor superfamily member 6 (Homo sapiens) (UniProt P25445); assay: LTEA_HepaRG_FAS: Life Technologies and Expression Analysis (LTEA) Assay for Fas cell surface death receptor (FAS) using HepaRG (AID 2283447)
# Procedure, shortened: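 FAS transcript level was measured by TaqMan qRT-PCR against three housekeeping genes after 48 h chemical exposure. Cells were HepaRG, 0.5% DMSO vehicle, with a top concentration of 100 uM and half-log dilutions over eight points, in duplicate.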
# [2] = read-out: Fatty acid synthase (Homo sapiens) (UniProt P49327); assay: LTEA_HepaRG_FASN: Life Technologies and Expression Analysis (LTEA) Assay for Fatty Acid Synthase (FASN) using HepaRG (AID 2283448)
# Procedure, shortened: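 Differentiated human HepaRG cells were exposed for 48 h in serum-free induction medium to eight half-log concentrations up to 100 uM in 0.5% DMSO, in duplicate. FASN mRNA was quantified by TaqMan qRT-PCR, normalized to ACTB/GAPDH/POLR2A, and fitted bidirectionally against DMSO.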
# [3] = read-out: Cyclin D2 (CCND2), CCND2 (gene 894); assay: LTEA_HepaRG_CCND2: Life Technologies and Expression Analysis (LTEA) Assay for Cyclin D2 (CCND2) using HepaRG (AID 2283449)
# Procedure, shortened: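 Read-out is CCND2 mRNA level measured by qRT-PCR in human HepaRG liver cells and normalised to three housekeeping genes. Chemicals were applied for 48 h at up to 100 uM, with gain or loss fitted relative to 0.5% DMSO.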
# [4] = read-out: Cyclin Dependent Kinase Inhibitor 1A (CDKN1A), CDKN1A (gene 1026); assay: LTEA_HepaRG_CDKN1A: Life Technologies and Expression Analysis (LTEA) Assay for Cyclin Dependent Kinase Inhibitor 1A (CDKN1A) using HepaRG (AID 2283450)
# Procedure, shortened: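 HepaRG, 48 h dosing, 8-pt half-log series from 100 uM top, 0.5% DMSO vehicle, duplicates. Readout: TaqMan qRT-PCR of CDKN1A transcript, housekeeping-normalized (ACTB, GAPDH, POLR2A). Up/down curve fit relative to DMSO.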
# [5] = read-out: catalase (CAT), CAT (gene 847); assay: LTEA_HepaRG_CAT: Life Technologies and Expression Analysis (LTEA) Assay for catalase (CAT) using HepaRG (AID 2283452)
# Procedure, shortened: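 Expression of CAT was quantified by TaqMan qRT-PCR with ACTB/GAPDH/POLR2A normalization after 48 h chemical exposure of HepaRG. Eight-point half-log series, top 100 uM, in 0.5% DMSO; gain or loss fitted against vehicle.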
# [6] = read-out: flavin-containing dimethylaniline monooxygenases 3 (FMO3), FMO3 (gene 2328); assay: LTEA_HepaRG_FMO3: Life Technologies and Expression Analysis (LTEA) Assay for flavin-containing dimethylaniline monooxygenases 3 (FMO3) using HepaRG (AID 2283453)
# Procedure, shortened: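 HepaRG, 48 h exposure, 8-pt half-log series from 100 uM, 0.5% DMSO vehicle, duplicates; FMO3 transcript by Fluidigm TaqMan qRT-PCR, housekeeping-normalized; gain/loss fit vs DMSO.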
# [7] = read-out: Cytochrome P450 (CYP1A1), CYP1A1 (gene 1543); assay: LTEA_HepaRG_CYP1A1: Life Technologies and Expression Analysis (LTEA) Assay for Cytochrome P450 (CYP1A1) using HepaRG (AID 2283454)
# Procedure, shortened: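 qRT-PCR read-out: CYP1A1 transcript normalized to three housekeeping genes, fitted bidirectionally against 0.5% DMSO vehicle baseline. Human HepaRG cells, 48 h chemical exposure, 8-point half-log series topping at 100 uM.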
# [8] = read-out: CFLAR gene, CFLAR (gene 8837); assay: LTEA_HepaRG_CFLAR: Life Technologies and Expression Analysis (LTEA) Assay for CFLAR gene using HepaRG (AID 2283455)
# Procedure, shortened: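 HepaRG, 48 h exposure, 8-pt conc-response (100 uM top, half-log), 0.5% DMSO vehicle, duplicates. CFLAR expression by qRT-PCR; ACTB/GAPDH/POLR2A normalization; gain or loss fit vs DMSO baseline.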
# [9] = read-out: growth arrest and DNA damage 45 (GADD45A), GADD45A (gene 1647); assay: LTEA_HepaRG_GADD45A: Life Technologies and Expression Analysis (LTEA) Assay for growth arrest and DNA damage 45 (GADD45A) using HepaRG (AID 2283458)
# Procedure, shortened: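 Differentiated HepaRG cells were exposed in duplicate for 48 h in serum-free induction medium to 8-point half-log concentrations up to 100 uM in 0.5% DMSO. GADD45A mRNA was measured by TaqMan qRT-PCR, normalized to ACTB, GAPDH and POLR2A, with bidirectional fitting versus DMSO.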
# [10] = read-out: Forkhead box O3 (FOXO3), FOXO3 (gene 2309); assay: LTEA_HepaRG_FOXO3: Life Technologies and Expression Analysis (LTEA) Assay for Forkhead box O3 (FOXO3) using HepaRG (AID 2283459)
# Procedure, shortened: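 HepaRG, 48 h post-dose; 8 conc., half-log from 100 uM, 0.5% DMSO, duplicates; serum-free induction medium. Readout: FOXO3 mRNA, TaqMan qRT-PCR, housekeeping-normalized. Bidirectional curve fit vs DMSO baseline.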
# [11] = read-out: ABC Transporter (ABCB1), ABCB1 (gene 5243); assay: LTEA_HepaRG_ABCB1: Life Technologies and Expression Analysis (LTEA) Assay for ABC Transporter (ABCB1) using HepaRG (AID 2283460)
# Procedure, shortened: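 Expression of ABCB1 was quantified by qRT-PCR against three housekeeping genes after human HepaRG cultures received test chemicals for 48 hours. Concentrations spanned eight half-log steps topping at 100 uM in 0.5% DMSO; gain or loss of signal was fitted relative to vehicle.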
# [12] = read-out: growth arrest and DNA damage 45 (GADD45B), GADD45B (gene 4616); assay: LTEA_HepaRG_GADD45B: Life Technologies and Expression Analysis (LTEA) Assay for growth arrest and DNA damage 45 (GADD45B) using HepaRG (AID 2283461)
# Procedure, shortened: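 qRT-PCR read-out (Fluidigm TaqMan, housekeeping-normalized) of mRNA change in human HepaRG cells after 48 h chemical exposure; 8-point curve, top 100 uM, half-log steps, 0.5% DMSO vehicle; gain or loss fitted relative to DMSO baseline.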
# [13] = read-out: ABC Transporter (ABCC3), ABCC3 (gene 8714); assay: LTEA_HepaRG_ABCC3: Life Technologies and Expression Analysis (LTEA) Assay for ABC Transporter (ABCC3) using HepaRG (AID 2283462)
# Procedure, shortened: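 qRT-PCR read-out of ABCC3 transcript, normalized to three housekeeping genes (ACTB, GAPDH, POLR2A), after 48 h chemical exposure of human HepaRG cells. Eight half-log concentrations, highest 100 uM, in 0.5% DMSO; gain or loss fitted relative to DMSO baseline.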
# [14] = read-out: Cyclin D1 (CCND1), CCND1 (gene 595); assay: LTEA_HepaRG_CCND1: Life Technologies and Expression Analysis (LTEA) Assay for Cyclin D1 (CCND1) using HepaRG (AID 2283451)
# Procedure, shortened: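 qRT-PCR (Fluidigm 96.96 array) read-out of transcript level, housekeeping-normalized (ACTB/GAPDH/POLR2A). HepaRG cells, 48 h chemical exposure, 8-point half-log series from 100 uM, 0.5% DMSO vehicle; gain or loss relative to DMSO baseline.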
# [15] = read-out: Forkhead box O1 (FOXO1), FOXO1 (gene 2308); assay: LTEA_HepaRG_FOXO1: Life Technologies and Expression Analysis (LTEA) Assay for Forkhead box O1 (FOXO1) using HepaRG (AID 2283456)
# Procedure, shortened: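 Readout is FOXO1 transcript level by multiplexed qRT-PCR against three housekeeping genes, curve-fitted in both directions relative to 0.5% DMSO vehicle. Human HepaRG cultures received chemicals for 48 h, up to 100 uM in half-log steps.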
# Sequence of Fatty acid synthase (Homo sapiens) (P49327 whole entry, looked up): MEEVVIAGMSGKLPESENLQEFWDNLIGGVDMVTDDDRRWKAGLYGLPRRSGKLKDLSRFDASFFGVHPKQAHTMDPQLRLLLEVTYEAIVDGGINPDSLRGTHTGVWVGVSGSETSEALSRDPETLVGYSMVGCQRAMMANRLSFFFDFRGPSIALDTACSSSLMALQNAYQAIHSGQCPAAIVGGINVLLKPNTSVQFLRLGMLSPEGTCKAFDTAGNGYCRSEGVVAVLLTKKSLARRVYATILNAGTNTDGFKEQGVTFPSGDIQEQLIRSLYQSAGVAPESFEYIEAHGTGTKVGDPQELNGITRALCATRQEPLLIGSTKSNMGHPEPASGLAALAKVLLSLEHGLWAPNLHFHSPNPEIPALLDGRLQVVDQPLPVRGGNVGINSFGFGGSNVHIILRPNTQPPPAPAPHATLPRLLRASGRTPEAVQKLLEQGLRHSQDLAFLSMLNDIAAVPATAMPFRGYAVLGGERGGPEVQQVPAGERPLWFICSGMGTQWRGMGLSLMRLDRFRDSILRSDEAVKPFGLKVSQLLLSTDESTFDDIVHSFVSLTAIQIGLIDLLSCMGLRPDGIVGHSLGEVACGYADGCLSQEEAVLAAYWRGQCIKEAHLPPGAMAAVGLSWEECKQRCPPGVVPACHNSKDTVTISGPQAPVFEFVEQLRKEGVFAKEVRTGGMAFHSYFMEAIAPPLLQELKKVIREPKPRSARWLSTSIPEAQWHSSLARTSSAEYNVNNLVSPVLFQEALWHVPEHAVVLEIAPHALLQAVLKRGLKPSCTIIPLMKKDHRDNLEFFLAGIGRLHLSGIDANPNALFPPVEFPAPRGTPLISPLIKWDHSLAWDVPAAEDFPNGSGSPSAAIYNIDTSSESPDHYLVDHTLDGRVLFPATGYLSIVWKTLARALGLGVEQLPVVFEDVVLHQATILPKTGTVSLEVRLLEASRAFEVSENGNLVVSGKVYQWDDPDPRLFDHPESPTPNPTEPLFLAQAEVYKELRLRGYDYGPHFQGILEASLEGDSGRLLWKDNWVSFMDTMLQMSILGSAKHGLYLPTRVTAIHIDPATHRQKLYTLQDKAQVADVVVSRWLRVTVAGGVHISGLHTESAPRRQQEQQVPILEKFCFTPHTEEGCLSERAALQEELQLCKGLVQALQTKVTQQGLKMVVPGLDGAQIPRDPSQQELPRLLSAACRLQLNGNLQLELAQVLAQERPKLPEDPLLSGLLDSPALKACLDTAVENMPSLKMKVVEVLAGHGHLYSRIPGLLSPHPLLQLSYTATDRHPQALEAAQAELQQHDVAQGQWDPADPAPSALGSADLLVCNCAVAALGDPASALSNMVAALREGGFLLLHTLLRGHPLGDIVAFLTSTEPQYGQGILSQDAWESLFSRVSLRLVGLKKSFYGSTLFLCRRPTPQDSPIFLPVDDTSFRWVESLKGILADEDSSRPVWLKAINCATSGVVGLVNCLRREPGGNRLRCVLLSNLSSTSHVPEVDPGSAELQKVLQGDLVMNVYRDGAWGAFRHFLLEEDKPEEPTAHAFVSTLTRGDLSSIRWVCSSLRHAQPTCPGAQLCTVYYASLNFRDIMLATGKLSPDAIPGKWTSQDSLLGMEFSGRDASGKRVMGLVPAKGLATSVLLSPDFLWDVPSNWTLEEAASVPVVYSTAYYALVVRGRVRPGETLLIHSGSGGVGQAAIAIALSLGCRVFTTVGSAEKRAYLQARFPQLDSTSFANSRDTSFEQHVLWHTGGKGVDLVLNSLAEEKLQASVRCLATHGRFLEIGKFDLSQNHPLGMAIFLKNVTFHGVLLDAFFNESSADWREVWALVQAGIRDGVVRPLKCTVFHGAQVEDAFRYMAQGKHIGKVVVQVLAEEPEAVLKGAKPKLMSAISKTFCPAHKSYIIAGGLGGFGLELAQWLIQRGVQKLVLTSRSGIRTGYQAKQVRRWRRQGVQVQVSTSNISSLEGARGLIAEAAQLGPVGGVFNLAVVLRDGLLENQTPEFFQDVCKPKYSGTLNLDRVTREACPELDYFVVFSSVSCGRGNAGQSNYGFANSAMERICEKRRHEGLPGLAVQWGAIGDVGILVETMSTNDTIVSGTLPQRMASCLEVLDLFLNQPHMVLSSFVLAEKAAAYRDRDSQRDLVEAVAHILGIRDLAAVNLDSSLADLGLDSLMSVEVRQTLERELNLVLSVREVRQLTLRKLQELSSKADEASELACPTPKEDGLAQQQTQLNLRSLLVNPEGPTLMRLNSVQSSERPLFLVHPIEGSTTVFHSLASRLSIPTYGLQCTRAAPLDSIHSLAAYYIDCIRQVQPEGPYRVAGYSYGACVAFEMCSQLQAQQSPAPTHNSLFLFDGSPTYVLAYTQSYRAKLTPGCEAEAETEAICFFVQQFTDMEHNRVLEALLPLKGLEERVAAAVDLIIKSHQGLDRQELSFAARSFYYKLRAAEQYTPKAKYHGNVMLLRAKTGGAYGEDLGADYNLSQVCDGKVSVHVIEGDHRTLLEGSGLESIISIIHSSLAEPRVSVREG
compound,measurement,setting,value
CC[C@H]1OC(=O)[C@H](C)[C@@H](O[C@H]2C[C@@](C)(OC)[C@@H](O)[C@H](C)O2)[C@H](C)[C@@H](O[C@@H]2O[C@H](C)C[C@H](N(C)C)[C@H]2O)[C@](C)(O)C[C@@H](C)C(=O)[C@H](C)[C@@H](O)[C@]1(C)O,outcome,[1],inactive
same,outcome,[2],inactive
same,outcome,[3],inactive
same,outcome,[4],inactive
same,outcome,[5],inactive
same,outcome,[6],inactive
same,AC50,[7],53.9 µM (active)
same,outcome,[8],inactive
same,outcome,[9],inactive
same,outcome,[10],inactive
same,outcome,[11],inactive
same,outcome,[12],inactive
same,outcome,[13],inactive
Cn1c(=O)c2c(ncn2C)n(C)c1=O,outcome,[1],inactive
same,outcome,[2],inactive
same,outcome,[3],inactive
same,outcome,[4],inactive
same,outcome,[5],inactive
same,outcome,[6],inactive
same,AC50,[7],50 µM (active)
same,outcome,[8],inactive
same,outcome,[9],inactive
same,outcome,[10],inactive
same,outcome,[11],inactive
same,outcome,[12],inactive
same,outcome,[13],inactive
O=C(O)CC(O)C(=O)O (stereo not drawn),outcome,[1],inactive
same,outcome,[2],inactive
same,outcome,[4],inactive
same,outcome,[14],inactive
same,outcome,[5],inactive
same,outcome,[6],inactive
same,AC50,[7],77.9 µM (active)
same,outcome,[8],inactive
same,outcome,[15],inactive
same,outcome,[9],inactive
same,outcome,[10],inactive
same,outcome,[11],inactive
same,outcome,[12],inactive
same,outcome,[13],inactive
COc1ccc2sc(C(=O)Nc3nnn[nH]3)c(OC(C)C)c2c1,AC50,[1],63.8 µM (active)
same,AC50,[2],89.1 µM (active)
same,outcome,[3],inactive
same,AC50,[4],50 µM (active)
same,AC50,[5],81.3 µM (active)
same,AC50,[6],10.9 µM (active)
same,AC50,[7],35.3 µM (active)
same,AC50,[8],25.2 µM (active)
same,AC50,[15],19.9 µM (active)
same,AC50,[9],31.4 µM (active)
same,AC50,[10],23.6 µM (active)
same,outcome,[11],inactive
same,AC50,[12],43.9 µM (active)
same,AC50,[13],24.4 µM (active)
CCCCC(CC)COC(=O)CCCCCCCCC(=O)OCC(CC)CCCC (stereo not drawn),outcome,[1],inactive
same,outcome,[2],inactive
same,outcome,[3],inactive
same,outcome,[4],inactive
same,outcome,[5],inactive
same,outcome,[6],inactive
same,outcome,[7],inactive
same,outcome,[8],inactive
same,outcome,[9],inactive
same,outcome,[10],inactive
same,outcome,[11],inactive
same,outcome,[12],inactive
same,outcome,[13],inactive
CNCc1ccc(NC(=O)c2c[nH]c3c2C(=O)CCC3)cc1,outcome,[1],inactive
same,outcome,[2],inactive
same,outcome,[3],inactive
same,outcome,[4],inactive
same,outcome,[5],inactive
same,outcome,[6],inactive
same,AC50,[7],73.8 µM (active)
same,outcome,[8],inactive
same,outcome,[9],inactive
same,outcome,[10],inactive
same,outcome,[11],inactive
same,outcome,[12],inactive
same,outcome,[13],inactive
CCN(C(=O)c1cc(C)cc(OC[C@H](C)Nc2ccncc2)c1)C(C)C,AC50,[1],8.02 µM (active)
same,AC50,[2],5.84 µM (active)
same,outcome,[4],inactive
same,outcome,[14],inactive
same,AC50,[5],33.8 µM (active)
same,AC50,[6],50.7 µM (active)
same,AC50,[7],19.5 µM (active)
same,outcome,[8],inactive
same,AC50,[9],0.232 µM (active)
same,outcome,[10],inactive
same,outcome,[11],inactive
same,outcome,[12],inactive
same,AC50,[13],33.8 µM (active)
